Test results published in PubChem BioAssay (NCATS).
Inconclusive results are not listed. Entries that show only a call come without a potency. The source made the active and inactive calls. Unless noted, the call rests on the fitted dose curve; in most records, active means well fitted curve in the direction sought with a large enough effect; inconclusive means small, poorly fitted or top-dose-only effect, or another doubt; inactive means no such curve, though single readings can be large; an effect the other way counts as inactive or inconclusive.

Key:
[1] = biological target: phosphoglycerate mutase (Leishmania major) (UniProt Q4Q090); assay: qHTS Validation Assay to Find Inhibitors of Phosphoglycerate Mutase (AID 504548);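 further: end-point luminescence from Kinase-GloPlus after the PGAM reaction; series mostly up to about 58 µM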
Chain of phosphoglycerate mutase (Leishmania major) (Q4Q090 1-553): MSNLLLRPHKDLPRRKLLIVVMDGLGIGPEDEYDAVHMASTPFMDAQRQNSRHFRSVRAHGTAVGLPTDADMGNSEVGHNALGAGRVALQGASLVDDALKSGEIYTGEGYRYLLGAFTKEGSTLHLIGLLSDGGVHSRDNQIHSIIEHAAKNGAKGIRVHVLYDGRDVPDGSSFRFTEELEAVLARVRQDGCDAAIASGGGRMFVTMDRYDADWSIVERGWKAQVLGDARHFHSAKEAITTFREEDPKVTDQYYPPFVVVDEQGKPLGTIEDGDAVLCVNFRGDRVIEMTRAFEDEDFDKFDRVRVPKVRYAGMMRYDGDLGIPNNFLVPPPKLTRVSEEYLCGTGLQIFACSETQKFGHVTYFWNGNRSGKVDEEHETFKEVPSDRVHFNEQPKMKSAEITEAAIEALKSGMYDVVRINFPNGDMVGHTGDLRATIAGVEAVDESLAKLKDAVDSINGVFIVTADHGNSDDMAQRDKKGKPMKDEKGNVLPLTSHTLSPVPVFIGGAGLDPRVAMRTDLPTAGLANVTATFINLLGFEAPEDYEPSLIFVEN
How it was run: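 Inhibition of L. major PGAM was assessed by Kinase-GloPlus luminescence following a 45-minute room-temperature reaction with enzyme at 1.25nM final.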

[2] = biological target: Ubiquitin carboxyl-terminal hydrolase 1 (Homo sapiens) (UniProt O94782); assay: Inhibitors of USP1/UAF1: Pilot qHTS (AID 504865); further: nearly all actives have a fitted effect of over 35% in size; further: potency means the concentration at half of the fitted maximal effect
Chain of Ubiquitin carboxyl-terminal hydrolase 1 (Homo sapiens) (O94782 whole entry, looked up): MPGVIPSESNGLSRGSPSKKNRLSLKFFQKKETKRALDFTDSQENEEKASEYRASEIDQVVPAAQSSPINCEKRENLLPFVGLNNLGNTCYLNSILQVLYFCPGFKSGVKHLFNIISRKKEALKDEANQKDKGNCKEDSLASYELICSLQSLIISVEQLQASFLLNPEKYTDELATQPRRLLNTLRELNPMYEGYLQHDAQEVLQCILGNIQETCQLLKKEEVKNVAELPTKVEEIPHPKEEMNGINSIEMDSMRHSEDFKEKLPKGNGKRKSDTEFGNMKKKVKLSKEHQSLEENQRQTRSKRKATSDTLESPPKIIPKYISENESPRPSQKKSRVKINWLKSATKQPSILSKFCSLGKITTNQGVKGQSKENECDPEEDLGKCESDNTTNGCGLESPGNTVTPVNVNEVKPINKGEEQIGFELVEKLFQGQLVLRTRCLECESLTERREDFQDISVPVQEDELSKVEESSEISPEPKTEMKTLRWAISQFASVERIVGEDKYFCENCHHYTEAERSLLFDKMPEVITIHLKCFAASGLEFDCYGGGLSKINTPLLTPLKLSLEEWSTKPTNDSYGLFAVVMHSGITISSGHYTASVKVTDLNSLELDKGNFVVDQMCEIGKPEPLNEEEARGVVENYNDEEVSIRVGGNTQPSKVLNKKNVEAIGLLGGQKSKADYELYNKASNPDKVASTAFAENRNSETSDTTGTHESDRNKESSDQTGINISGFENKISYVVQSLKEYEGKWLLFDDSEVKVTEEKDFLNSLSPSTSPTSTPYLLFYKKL
How it was run: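 USP1/UAF1 complex at 1 nM preincubated 15 min at room temperature with compound, then Ub-Rho substrate added at 150 nM final. Fluorescence (480/540 nm) read kinetically in 50 mM HEPES pH 7.8, 0.5 mM EDTA, 1 mM TCEP, 0.1 mg/ml BSA, 0.01% Tween-20.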

[3] = qHTS for Inhibitors of ATXN expression: Validation of Cytotoxic Assay (AID 588349)
How it was run: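 Read-out: ATP-based luminescence (CellTiter Glo) reflecting viability of HEK293 cells after 72 hr incubation at 37 degrees C with a concentration series of each compound.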

[4] = biological target: DNA dC->dU-editing enzyme APOBEC-3G (Homo sapiens) (UniProt Q9HC16); assay: qHTS for inhibitors of Vif-A3G interactions: Validation (AID 588379)
Chain of DNA dC->dU-editing enzyme APOBEC-3G (Homo sapiens) (Q9HC16 whole entry, looked up): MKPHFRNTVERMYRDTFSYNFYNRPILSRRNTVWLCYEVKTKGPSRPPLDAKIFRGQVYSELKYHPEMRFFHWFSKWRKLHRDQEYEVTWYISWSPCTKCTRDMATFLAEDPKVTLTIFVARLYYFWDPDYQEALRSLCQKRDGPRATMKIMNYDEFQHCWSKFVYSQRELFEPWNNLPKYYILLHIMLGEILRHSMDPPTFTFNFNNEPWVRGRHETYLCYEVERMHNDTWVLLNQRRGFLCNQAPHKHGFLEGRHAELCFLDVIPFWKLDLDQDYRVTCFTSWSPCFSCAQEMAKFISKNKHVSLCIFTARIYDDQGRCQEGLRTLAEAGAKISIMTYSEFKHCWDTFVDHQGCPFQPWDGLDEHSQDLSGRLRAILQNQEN
How it was run: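 HeLa cells stably expressing Vif and A3G-eYFP, 700 cells/well, incubated overnight at 37 deg C, then exposed to compound overnight at 37 deg C. Inhibition of Vif-mediated degradation read as increased yellow fluorescence (Ex 488/Em 500-530) by laser-scanning cytometry.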

[5] = biological target: Estrogen receptor (Homo sapiens) (UniProt P03372); assay: qHTS assay for small molecule antagonists of estrogen receptor alpha signaling (AID 588513; active means well fitted curve in the direction sought with a large enough effect in the signal ratio, with a control signal flat, not every such curve was filed as active; the % refers to the signal ratio; further: potency means the concentration at half of the fitted maximal effect)
Chain of Estrogen receptor (Homo sapiens) (P03372 whole entry, looked up): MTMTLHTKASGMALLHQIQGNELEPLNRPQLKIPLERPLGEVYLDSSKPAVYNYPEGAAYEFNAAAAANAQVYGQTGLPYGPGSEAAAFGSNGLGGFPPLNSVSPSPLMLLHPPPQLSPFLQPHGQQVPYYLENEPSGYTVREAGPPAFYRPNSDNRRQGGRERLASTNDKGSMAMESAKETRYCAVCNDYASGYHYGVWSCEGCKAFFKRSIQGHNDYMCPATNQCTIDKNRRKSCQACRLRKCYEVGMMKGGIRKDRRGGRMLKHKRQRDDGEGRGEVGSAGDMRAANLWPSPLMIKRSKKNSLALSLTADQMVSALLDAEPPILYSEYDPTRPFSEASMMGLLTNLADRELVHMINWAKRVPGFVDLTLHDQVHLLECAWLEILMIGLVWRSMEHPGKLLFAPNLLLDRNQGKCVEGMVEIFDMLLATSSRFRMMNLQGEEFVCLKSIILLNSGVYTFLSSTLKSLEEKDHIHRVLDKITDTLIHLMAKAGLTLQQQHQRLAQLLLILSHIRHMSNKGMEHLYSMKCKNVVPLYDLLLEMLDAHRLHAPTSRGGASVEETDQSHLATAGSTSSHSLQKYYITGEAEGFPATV
How it was run: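 ER-alpha-UAS-bla GripTite HEK 293 cells in 2% charcoal/dextran-treated FBS medium; compounds titrated (1:2, duplicate), then stimulated with 0.5 nM 17-beta-estradiol for 18 h at 37C. CCF4 beta-lactamase fluorescence; Hill-fit IC50 and efficacy.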

[6] = biological target: Androgen receptor (Homo sapiens) (UniProt P10275); assay: qHTS assay for small molecule agonists of androgen receptor signaling (AID 588515; active means well fitted curve in the direction sought with a large enough effect in the signal ratio, with a control signal flat; the % refers to the signal ratio); settings: AR-UAS-bla HEK293, beta-lactamase ratio, agonist 16 h; activation: stronger effect = higher value
Chain of Androgen receptor (Homo sapiens) (P10275 whole entry, looked up): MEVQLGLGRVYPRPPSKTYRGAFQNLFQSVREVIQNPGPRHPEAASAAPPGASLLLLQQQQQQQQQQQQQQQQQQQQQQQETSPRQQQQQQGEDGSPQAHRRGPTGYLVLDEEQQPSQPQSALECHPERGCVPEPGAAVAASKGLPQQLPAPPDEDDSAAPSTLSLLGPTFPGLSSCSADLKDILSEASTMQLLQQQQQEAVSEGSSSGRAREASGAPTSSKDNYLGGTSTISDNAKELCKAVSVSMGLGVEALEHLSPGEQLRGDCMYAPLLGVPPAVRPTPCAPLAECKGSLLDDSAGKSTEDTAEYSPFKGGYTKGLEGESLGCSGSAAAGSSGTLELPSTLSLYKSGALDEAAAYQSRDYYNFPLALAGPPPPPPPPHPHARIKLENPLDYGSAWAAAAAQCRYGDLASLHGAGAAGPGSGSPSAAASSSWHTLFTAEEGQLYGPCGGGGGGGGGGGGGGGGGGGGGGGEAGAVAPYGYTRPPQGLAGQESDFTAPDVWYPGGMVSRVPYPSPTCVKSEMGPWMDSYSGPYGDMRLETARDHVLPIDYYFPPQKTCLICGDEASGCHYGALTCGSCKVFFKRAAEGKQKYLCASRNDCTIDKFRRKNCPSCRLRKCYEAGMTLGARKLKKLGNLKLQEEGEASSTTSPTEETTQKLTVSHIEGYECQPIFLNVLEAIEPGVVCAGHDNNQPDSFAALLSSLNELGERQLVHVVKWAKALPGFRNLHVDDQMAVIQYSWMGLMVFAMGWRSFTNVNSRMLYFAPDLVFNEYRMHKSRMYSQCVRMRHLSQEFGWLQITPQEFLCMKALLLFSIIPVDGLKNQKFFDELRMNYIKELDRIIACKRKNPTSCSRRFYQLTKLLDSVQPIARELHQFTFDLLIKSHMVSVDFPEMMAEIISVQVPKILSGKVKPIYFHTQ
How it was run: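 EC50 and efficacy came from Hill fits of titrations (up to 92 uM) normalized to 30 nM R1881 as 100% and DMSO as 0%. Compound exposure was 16 h at 37 C on AR-UAS-bla HEK293 cells, with a 405/460/530 nm CCF4 fluorescence read.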

[7] = biological target: Androgen receptor (Homo sapiens) (UniProt P10275); assay: qHTS assay for small molecule antagonists of androgen receptor signaling (AID 588516; active means well fitted curve in the direction sought with a large enough effect in the signal ratio, with a control signal flat, not every such curve was filed as active; the % refers to the signal ratio)
How it was run: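 AR-UAS-bla GripTite HEK 293 cells (2000/well) treated with compound titrations plus 10 nM R1881 for 16 h at 37C. Beta-lactamase read by CCF4 FRET (460/530 nm); IC50 from Hill fits, normalized to R1881 and DMSO control wells.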

[8] = biological target: Peroxisome proliferator-activated receptor gamma (Homo sapiens) (UniProt P37231); assay: qHTS assay for small molecule antagonists of peroxisome proliferator-activated receptor gamma signaling (AID 588537; active means well fitted inhibition curve with a large enough effect in the signal ratio, with a control signal flat, not every such curve was filed as active; the % refers to the signal ratio;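 further: reporter cells co-stimulated with 50 nM rosiglitazone agonist during compound treatment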)
Chain of Peroxisome proliferator-activated receptor gamma (Homo sapiens) (P37231 whole entry, looked up): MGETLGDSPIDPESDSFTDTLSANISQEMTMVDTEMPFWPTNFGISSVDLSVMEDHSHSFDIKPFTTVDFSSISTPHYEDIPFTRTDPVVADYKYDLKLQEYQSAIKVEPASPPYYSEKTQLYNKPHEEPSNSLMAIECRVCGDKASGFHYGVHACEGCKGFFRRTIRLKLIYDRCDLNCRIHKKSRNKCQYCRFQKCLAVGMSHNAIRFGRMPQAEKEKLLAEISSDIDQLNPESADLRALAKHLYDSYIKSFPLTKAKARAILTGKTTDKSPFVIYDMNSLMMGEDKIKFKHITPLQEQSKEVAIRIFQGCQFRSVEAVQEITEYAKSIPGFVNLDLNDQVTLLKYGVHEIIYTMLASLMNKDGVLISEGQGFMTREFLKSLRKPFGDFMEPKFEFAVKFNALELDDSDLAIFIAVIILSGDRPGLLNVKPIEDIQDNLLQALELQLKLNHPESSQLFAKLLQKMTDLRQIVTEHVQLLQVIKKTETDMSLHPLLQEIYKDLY
How it was run: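 We seeded GeneBLAzer HEK293 reporter cells at 3000 per well, allowed 6-6.5 h attachment at 37 C, then co-treated with test compound titrations and 50 nM rosiglitazone overnight (16 h). Inhibition was quantified from 460/530 nm emission ratios.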

[9] = biological target: Thyroid hormone receptor beta (Homo sapiens) (UniProt P10828); assay: qHTS assay for small molecule agonists of thyroid hormone receptor beta signaling (AID 588545; calls by dose curve)
Chain of Thyroid hormone receptor beta (Homo sapiens) (P10828 whole entry, looked up): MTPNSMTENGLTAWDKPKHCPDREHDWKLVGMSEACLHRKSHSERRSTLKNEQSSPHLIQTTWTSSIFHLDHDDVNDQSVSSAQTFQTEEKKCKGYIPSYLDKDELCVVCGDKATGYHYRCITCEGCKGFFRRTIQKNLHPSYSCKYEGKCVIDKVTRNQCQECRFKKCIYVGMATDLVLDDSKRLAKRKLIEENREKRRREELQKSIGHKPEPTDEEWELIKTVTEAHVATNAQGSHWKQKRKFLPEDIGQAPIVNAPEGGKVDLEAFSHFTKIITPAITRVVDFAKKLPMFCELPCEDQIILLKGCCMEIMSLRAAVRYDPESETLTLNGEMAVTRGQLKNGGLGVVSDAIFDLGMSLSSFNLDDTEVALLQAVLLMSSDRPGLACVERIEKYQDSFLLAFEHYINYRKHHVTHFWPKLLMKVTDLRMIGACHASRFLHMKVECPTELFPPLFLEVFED
How it was run: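 Efficacy and EC50 values derive from Hill fits of qHTS titration data, normalized to 10 nM T3 and DMSO-only wells. HEK 293 reporter cells were stimulated for 18 hrs at 37 C, with beta-lactamase activity measured by CCF4 fluorescence.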

[10] = qHTS assay for small molecule antagonists of retinoid X receptor alpha signaling (AID 588546); settings: HEK293T RXRa-UAS-bla, beta-lactamase ratio, antagonist mode; measured here: W530 green channel, cytotoxicity proxy;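 further: cells stimulated with 9-cis-retinoic acid as agonist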
How it was run: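 Beta-lactamase reporter inhibition, read as CCF4 fluorescence ratio (ex 405, em 460/530 nm) after 2 h at RT. HEK293T UAS-bla cells, 2500/well, were stimulated with 9-cis-RA at 500 or 100 nM final alongside test compound for 18 h at 37 C.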

[11] = biological target: Estrogen receptor (Homo sapiens) (UniProt P03372); assay: qHTS assay for small molecule agonists of estrogen receptor alpha signaling (AID 588514; calls by dose curve; further: nearly all actives have a fitted effect of over 70% in size)
How it was run: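 Cells were plated at 5000/well, incubated 4 hrs at 37 C, dosed with compound titration series, incubated 18 hrs at 37 C, loaded with CCF4 dye for 2 hrs at RT, then fluorescence was read.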

[12] = biological target: Glucocorticoid receptor (Homo sapiens) (UniProt P04150); assay: qHTS assay for small molecule agonists of glucocorticoid receptor signaling (AID 588532; active means well fitted curve in the direction sought with a large enough effect in the signal ratio, with a control signal flat; the % refers to the signal ratio); settings: HeLa MMTV-bla, beta-lactamase ratio, agonist, 18 h; stronger effect = higher value; percent of dexamethasone control, DMSO zero
How it was run: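 MMTV-bla HeLa, beta-lactamase reporter; medium with 1% charcoal/dextran-stripped FBS; cpds up to 92 uM, 18 h, 37 C; CCF4 readout 460/530 nm; Hill fit → EC50, efficacy vs 0.1 uM dexamethasone = 100%.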

[13] = biological target: Peroxisome proliferator-activated receptor gamma (Homo sapiens) (UniProt P37231); assay: qHTS assay for small molecule agonists of peroxisome proliferator-activated receptor gamma signaling (AID 588536; active means well fitted curve in the direction sought with a large enough effect in the signal ratio, with a control signal flat, not every such curve was filed as active; the % refers to the signal ratio)
How it was run: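 HEK293 UAS-bla reporter line, 1% charcoal/dextran FBS; titration, 16 h, 37 C; CCF4 loading 2 h RT; fluorescence 460/530 nm. Normalized to rosiglitazone 2 uM = 100%, DMSO = 0%.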

[14] = biological target: Vitamin D3 receptor (Homo sapiens) (UniProt P11473); assay: qHTS assay for small molecule antagonists of vitamin D receptor signaling (AID 588541; calls by dose curve;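 further: receptor activated by calcitriol during compound treatment; series mostly up to about 77 µM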)
Chain of Vitamin D3 receptor (Homo sapiens) (P11473 whole entry, looked up): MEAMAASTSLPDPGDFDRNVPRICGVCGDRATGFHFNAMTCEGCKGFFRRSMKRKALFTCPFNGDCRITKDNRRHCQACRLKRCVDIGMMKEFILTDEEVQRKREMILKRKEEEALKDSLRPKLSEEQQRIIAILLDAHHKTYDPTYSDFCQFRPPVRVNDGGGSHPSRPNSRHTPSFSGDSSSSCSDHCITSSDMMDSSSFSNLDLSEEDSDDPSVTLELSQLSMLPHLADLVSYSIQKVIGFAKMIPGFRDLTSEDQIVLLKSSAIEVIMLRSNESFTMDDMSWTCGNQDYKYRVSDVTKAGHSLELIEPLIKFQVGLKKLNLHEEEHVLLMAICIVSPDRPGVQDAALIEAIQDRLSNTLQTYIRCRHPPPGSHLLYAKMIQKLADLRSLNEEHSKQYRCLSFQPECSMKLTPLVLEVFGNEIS
How it was run: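 VDR-UAS-bla HEK293T cells (2000/well, 2% charcoal-stripped FBS) were treated with titrated compounds plus 1-alpha,25-dihydroxyvitamin D3 (50 nM or 3 nM final) for 16 h at 37 C. CCF4 beta-lactamase fluorescence was read; Hill fits gave IC50.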

[15] = biological target: Vitamin D3 receptor (Homo sapiens) (UniProt P11473); assay: qHTS assay for small molecule agonists of vitamin D receptor signaling (AID 588543; calls by dose curve)
How it was run: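 VDR-UAS-bla HEK293T cells, 2000/well, 2% charcoal-stripped FBS; compound titration 16 h at 37 C; CCF4 beta-lactamase ratio read. Normalized to 50 nM 1-alpha,25-dihydroxyvitamin D3 (100%) and DMSO; Hill fit gives EC50, efficacy.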

[16] = qHTS assay for small molecule agonists of retinoid X receptor alpha signaling (AID 588544; calls by dose curve); settings: HEK293T RXRa-UAS-bla, beta-lactamase reporter, 18 h; 530 nm emission
[17] = biological target: Retinoic acid receptor RXR-alpha (Homo sapiens) (UniProt P19793); assay: as above

Cc1[nH]c(=O)c(C#N)cc1-c1ccc2nccn2c1
outcome [1]: inactive | Potency [2]: inactive

CCC(C)N(C)C(=O)c1cc2ccccc2c(-c2ccccc2Cl)n1 (stereo not given)
outcome [1]: inactive | Potency [2]: inactive | Potency [3]: inactive

NCCCC(N)(C(=O)O)C(F)F (stereo not given)
outcome [1]: inactive | Potency [2]: inactive | Potency [3]: inactive

CC(C)(Sc1ccc(CCN(CCCCC2CCCCC2)C(=O)NC2CCCCC2)cc1)C(=O)O
outcome [1]: inactive | Potency [2]: 44.7 µM (active) | Potency [3]: inactive | outcome [4]: inactive | Potency [5]: 15.8 µM [inhibitor] (active) | activation [6]: -10.8% (inactive) | outcome [7]: inactive

CCN(CC)CCCC(C)Nc1ccnc2cc(Cl)ccc12 (stereo not given)
outcome [1]: inactive | Potency [2]: inactive

Cc1[nH]c(=O)c(C#N)cc1-c1ccncc1
outcome [1]: inactive | Potency [2]: inactive | Potency [3]: inactive | outcome [4]: inactive | outcome [8]: inactive | outcome [9]: inactive | max response [10]: -2.65%

C1COC(NC(C2CC2)C2CC2)=N1
outcome [1]: inactive | Potency [2]: inactive | Potency [3]: inactive | outcome [4]: inactive

Cc1ccc(N(CC2=NCCN2)c2cccc(O)c2)cc1
outcome [1]: inactive | Potency [2]: inactive

O=c1n(CCCN2CCN(c3cccc(Cl)c3)CC2)nc2ccccn12
outcome [1]: inactive | Potency [2]: inactive | Potency [3]: inactive

Cc1cn[nH]c1
outcome [1]: inactive | Potency [2]: inactive | Potency [3]: inactive

Clc1cccc(Cl)c1NC1=NCCN1
outcome [1]: inactive | Potency [2]: inactive | Potency [3]: inactive | outcome [4]: inactive

CC(C)NCC(O)COc1ccc(COCCOC(C)C)cc1 (stereo not given)
outcome [1]: inactive | Potency [2]: inactive | Potency [3]: inactive

CCn1cc(C(=O)O)c(=O)c2cc(F)c(N3CCNC(C)C3)c(F)c21 (stereo not given)
outcome [1]: inactive | Potency [2]: inactive | Potency [3]: inactive

Oc1ccc(C2CNCCc3c2cc(O)c(O)c3Cl)cc1 (stereo not given)
outcome [1]: inactive | Potency [2]: inactive | Potency [3]: inactive

O=C1CCc2cc(OCCCCc3nnnn3C3CCCCC3)ccc2N1
outcome [1]: inactive | Potency [2]: inactive | Potency [3]: inactive | outcome [4]: inactive

NC(N)=NC(=O)c1nc(Cl)c(N)nc1N
outcome [1]: inactive | Potency [2]: inactive | Potency [3]: inactive | outcome [4]: inactive | outcome [11]: inactive | activation [12]: 0.0438% (inactive) | outcome [13]: inactive | outcome [14]: inactive | outcome [15]: inactive | max response [16]: -3.06% | outcome [17]: inactive | outcome [9]: inactive | max response [10]: -9.32%

Nc1nc2c(ncn2COCCO)c(=O)[nH]1
outcome [1]: inactive | Potency [2]: inactive | Potency [3]: inactive

Nc1ccc(S(=O)(=O)Nc2ccnn2-c2ccccc2)cc1
outcome [1]: inactive | Potency [2]: inactive | Potency [3]: inactive
